Bioassay records (PubChem BioAssay)
This is a sample that favours compounds with a hit; in the whole collection about 11% have one here.
HPGD inh = HPGD (human) dehydrogenase inhibition. P15428. purified HPGD, NADH fluorescence kinetic, PGE2 substrate. Potency, µM, inactives show top-dose activity change, negative = inhibition, hits mostly inhibitors. 150,000 compounds, 4.3% hits. AID 894; also: potency is read from the fitted curve at half-maximal effect
Target sequence (P15428 whole entry, looked up): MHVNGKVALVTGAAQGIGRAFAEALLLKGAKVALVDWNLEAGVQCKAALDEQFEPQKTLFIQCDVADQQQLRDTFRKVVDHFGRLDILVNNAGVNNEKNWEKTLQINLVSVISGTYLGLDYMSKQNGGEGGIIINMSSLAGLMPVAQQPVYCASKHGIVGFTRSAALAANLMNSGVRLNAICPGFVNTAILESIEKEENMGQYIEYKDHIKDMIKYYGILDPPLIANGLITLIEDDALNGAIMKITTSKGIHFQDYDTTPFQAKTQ
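20 nM HPGD preincubated 15 min at room temperature with compound in 50 mM Tris-HCl pH 8, 0.01% Tween 20. Started with 1 mM NAD+ and 30 uM prostaglandin E2; NADH fluorescence (360/450 nm) read 5 times over 30-s intervals, last minus first.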
IMPase Li inh = IMPase inhibition in cells with lithium potentiation. CHO-M1 cells, IP1 TR-FRET (IP-One), carbachol + lithium. Potency, µM (highest dose often 59.4 µM), without a hit: at the top dose activity, negative = IMPase inhibition, usual class: inhibitors. 210,000 compounds, 0.35% hits; active = well fitted curve in the direction sought with a large enough effect; inconclusive = small, poorly fitted or top-dose-only effect, or another doubt; inactive = no such curve, though single readings can be large; an effect the other way counts as inactive or inconclusive;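 also: IP1 builds up when IMPase is blocked and the TR-FRET signal falls; potency is read from the fitted curve at half-maximal effect; plate controls were basal vehicle for no effect and high inhibitor control for full effect; nearly all actives have a fitted effect of over 50% in size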
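CHO cells stably expressing M1 receptor (2000/well, cultured 16–30 h) treated 30 min at 37C with compound plus low lithium. Cytosolic IP1 by TR-FRET (665/620 ratio and 620 channel) after 10 min lysis; AC50 by Hill fit.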
12-hLO inh = inhibitors of human 12-lipoxygenase (ALOX12); purified 12-hLO, xylenol orange hydroperoxide absorbance; 150,000 compounds, 0.12% hits; Potency, µM (titrated, usually from 57.1 µM), for the others: at the top dose activity change, negative = inhibition, actives largely listed as inhibitors; P18054; active = well fitted curve in the direction sought with a large enough effect; inconclusive = small, poorly fitted or top-dose-only effect, or another doubt; inactive = no such curve, though single readings can be large; an effect the other way counts as inactive or inconclusive; also: potency is read from the fitted curve at half-maximal effect; nearly all actives have a fitted effect of over 55% in size
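Purified human 12hLO (150 nM), preincubated 15 min with compound, then 40 uM arachidonic acid for 30 min, room temperature, Hepes pH 7.0 with 0.01% Triton X-100. Hydroperoxide detected by ferrous iron/xylenol orange; 573/405 nm absorbance ratio gives reaction progress.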
IMPase inh = IMPase inhibition in cells; P97697; CHO-M1 cells, IP1 accumulation, HTRF TR-FRET ratio; inhibition (IP1 accumulation), % at 46.1 µM; 120,000 tested, under 10 active; AID 901; active = well fitted curve in the direction sought with a large enough effect in the signal ratio, not every such curve was filed as active; inconclusive = small, poorly fitted or top-dose-only effect, or a change in a side signal; inactive = no such curve, though single readings can be large or run the other way; the % refers to the signal ratio;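 also: cells stimulated with carbachol in lithium chloride buffer; plate controls were DMSO basal wells for no effect and reference inhibitor wells for full effect; higher means more IMPase inhibition seen as more IP1 and lower FRET ratio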
Target sequence (P97697 whole entry, looked up): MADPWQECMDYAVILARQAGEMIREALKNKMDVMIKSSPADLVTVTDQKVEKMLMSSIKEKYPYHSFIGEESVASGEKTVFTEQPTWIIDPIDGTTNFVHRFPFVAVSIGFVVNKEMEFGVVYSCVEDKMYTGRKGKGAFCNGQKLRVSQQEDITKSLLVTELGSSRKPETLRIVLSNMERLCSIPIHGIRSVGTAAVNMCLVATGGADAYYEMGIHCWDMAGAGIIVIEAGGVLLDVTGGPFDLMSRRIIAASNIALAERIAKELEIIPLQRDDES
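Seeded CHO-M1 cells were dosed with compound at up to 46 uM, stimulated with carbachol for 30 min, then lysed in IP-One detection reagents. Higher IP1 lowers the TR-FRET signal.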
ALDH1A1 block = ALDH1A1 (human) enzyme inhibition. P00352. Purified ALDH1A1, NADH fluorescence, propionaldehyde substrate. Potency, µM (titrated, usually from 75.3 µM), for the others: at the top dose activity, negative = inhibition, hits mostly inhibitors. 220,000 compounds, 7.3% hits. AID 1030;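 also: potency is read from the fitted curve at half-maximal effect; plate controls were no enzyme wells and a reference inhibitor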
PNC assembly inh = perinucleolar compartment assembly inhibition; 140,000 compounds, 3.1% hits; PC3M PTB-GFP, PNC prevalence imaging, 16 h; stronger effect = lower value; activity change (PNC), negative = inhibition, % at 10 µM; AID 2417;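 active = readout at or below -70, meaning at least 70% loss of cells showing the perinucleolar compartment, a nuclear body marking cancer cells; inconclusive = readout between -30 and a set limit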;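 also: plate controls were DMSO wells for no effect and camptothecin positive control wells for full effect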
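PC3M cells stably expressing PTB-GFP, 750–1000 cells/well, treated 16 h at 37 °C with compound (23 nl of library stock), in duplicate. After paraformaldehyde fixation and Hoechst stain, imaged at 20x; PNC prevalence scored by image analysis.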
An asterisk follows results filed as active; ? = inconclusive; nt = not tested or not shown; [ ] = another dose, or the depositor's remark. Unless noted, calls follow the shape of the dose curve; as a rule, active = well fitted inhibition curve with a large enough effect (not every such curve was filed as active); inconclusive = small, poorly fitted or top-dose-only effect, or another doubt; inactive = no such curve, though single readings can be large or run the other way. Unless noted, % is scaled to controls: 0 for no effect and ±100 for the full control effect.

SMILES | HPGD inh | IMPase Li inh | 12-hLO inh | IMPase inh | ALDH1A1 block | PNC assembly inh
Cc1ccn2c(Nc3ccc(C(C)C)cc3)c(-c3cccs3)nc2c1 | nt | nt | nt | -4 | nt | nt
O=C(NC(=S)Nc1cc(C(F)(F)F)ccc1Cl)c1ccccc1 | -11% | -1%[38.3 µM] | -6% | -4 | 25µM* | 45
CCS(=O)(=O)c1nc(S(=O)(=O)c2ccc(Cl)cc2)c(N2CCc3ccccc3C2)s1 | -8% | 4% | -1% | nt | 1.4µM* | ?
CCc1nnc(NC(=O)CSc2nnc(-c3cccnc3)n2CC)s1 | -9% | 29%[38.3 µM] | 2% | -7 | -9% | -104*
O=C(N/N=C/c1cccs1)c1cccc(NC(=O)c2ccccc2Cl)c1 | -15% | 3% | -5% | 6 | 16µM* | 16
CCCc1nc2c(nnn2Cc2ccccc2Cl)c(=O)[nH]1 | nt | 16% | nt | nt | 4% | nt
N#CC1=C2SCN(Cc3ccccc3)CN2C(=O)CC1c1ccc2c(c1)OCO2 (stereo unspecified) | 25µM* | 7% | -25% | -8 | 7.9µM* | 29
O=C(Nc1ccc(F)cc1Cl)c1ccc2c(=O)n3c(nc2c1)CCCCC3 | 4% | 8%[38.3 µM] | 1% | ? | -10% | ?
COC(=O)c1ccc(N2NC(=O)/C(=C/c3ccc(-c4ccc(Cl)c(C(=O)O)c4)o3)C2=O)cc1 | nt | 25% | nt | nt | 8.9µM* | nt
CCOC(=O)c1c(NC(=O)CSc2nnc(-c3cccc(C)c3)n2CC)sc(C(C)=O)c1C | 16µM* | 10%[38.3 µM] | -2% | -1 | 5% | 35
CC1=CC(C)(C)NC(=S)N1c1cccc2cc(S(=O)(=O)O)ccc12 | nt | nt | nt | nt | 28µM* | nt
Oc1ccc(-c2nc(-c3ccc(O)c(O)c3)cs2)cc1 | ? | 5%[38.3 µM] | 5µM* | -1 | 11µM* | -101*
COc1ccccc1/C=C/C=N\N1CCN(Cc2ccccc2Cl)CC1 | -9% | 10% | -9% | nt | 20µM* | 11
O=C(O)CCC[C@H](O)\C=C/C=C/C=C/[C@H](O)C/C=C\CCCCCO | 0% | 2% | -1% | nt | -14% | nt
Cc1cc(C)n2nc(SCc3nc4ccccc4[nH]3)nc2n1 | -15% | 26%[38.3 µM] | 12% | 5 | 0% | ?
C=C(C)C(=O)/C=C/c1ccc(Br)cc1 | -3% | 7% | nt | nt | -8% | nt
CC(C)CN1C(=O)/C(=C/c2cccs2)NC1=S | -22% | 5% | -21% | ? | 2µM* | 10
O=C(N/N=C/c1ccccn1)c1c[nH]c2ccccc12 | nt | nt | nt | nt | -2% | nt
C=C1C2CC[C@@]3(C)C(c4ccoc4)OC(=O)C[C@@]13OC1CC(OC(C)=O)C(C)(C)C(CC(=O)OC)[C@@]12C (stereo partly specified) | -3% | 1% | -11% | nt | 8% | nt
CCOC(=O)C1(CCCc2ccccc2)CCN(C(=O)c2cncs2)CC1 | nt | nt | nt | nt | 5.6µM* | nt
Cc1ccc(NCc2nnc(SCC#N)o2)c(C)c1 | -16% | 6% | -5% | 10 | -15% | -100*
COc1ccc(N2C(=O)CC(N3CCN(C(=O)c4ccco4)CC3)C2=O)cc1 (stereo unspecified) | nt | 3% | nt | nt | ? | nt
CCCc1ccc(-c2cc(C(=O)NN3CCOCC3)c3ccccc3n2)cc1 | -29% | -14%[38.3 µM] | 8% | 4 | -6% | 31
Cc1nc2ccc(NC(=O)c3cc([N+](=O)[O-])cc([N+](=O)[O-])c3Cl)cc2s1 | 7.1µM* | 30% | -1% | 1 | ? | -2
CCCn1c(SCC(=O)OCc2ccccc2)nc2c1c(=O)n(C)c(=O)n2C | -6% | 9%[38.3 µM] | -2% | 0 | 22µM* | 6
SMILES | HPGD inh | IMPase Li inh | 12-hLO inh | IMPase inh | ALDH1A1 block | PNC assembly inh
O=C(c1nc2ccc([N+](=O)[O-])cc2[nH]c1=O)[C@@H](O)c1ccc2c(c1)OCO2 | -3% | 3% | -3%[11.4 µM] | nt | 2%[13.5 µM] | nt
COc1cc(OC)c2c(-c3ccccc3)cc(=O)oc2c1 | nt | -2% | nt | nt | 14µM* | nt
COC(=O)[C@@]1(Cc2ccccc2)[C@H]2c3cc(C(=O)N4CCCC4)n(Cc4ccc(OC)c(OC)c4)c3C[C@H]2CN1C(=O)c1ccccc1 | -4% | 16% | -3% | nt | -4% | nt
Cc1cc(C)c2[nH]c(=O)c(CN(Cc3ccco3)C(=O)c3cccs3)cc2c1 | ? | -1%[38.3 µM] | -1% | 4 | 18µM* | -20
O=C(O)CCCC(=O)N1CCN(c2cccc(Cl)c2)CC1 | -25% | -12%[38.3 µM] | -1% | -5 | ? | -99*
CN(c1cccc(NC(=O)CN(c2ccc(Cl)c(Cl)c2)S(=O)(=O)c2ccccc2)c1)S(C)(=O)=O | -6% | 1% | -3% | 13 | -3% | -100*
